# According to PubChem BioAssay (EPA / NIEHS):
# Results filed as inconclusive are left out. Calls of active or inactive are those of the source. How the source made its calls, unless noted: active means hit-call score of the fitted dose curve at least 0.9, where 1 is the maximum; inconclusive means response in the unintended direction; inactive means score below 0.9.
# Experiments:
# [1] = STM_H9_OrnCyssISnorm_ratio: Stemina devTOX quickPredict H9 human embryonic stem cell (hESC)-based Assay for Ornithine (ORN):Cystine (CYSS) Ratio (AID 2283714)
# Method in brief: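 H9 hESC, 72h, q24h re-dose; last-day media → acetonitrile deproteinization → UPLC-HRMS. ORN:CYSS ratio from isotope-normalized EIC areas, vs 0.1% DMSO; MTX references on each plate.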
# [2] = UKN5_HCS_SBAD2_cell_viability: Viability Assessment in the University of Konstanz (UKN) Leist Lab Neurite Outgrowth Assay in human iPSC-derived immature Dorsal Root Ganglia Neurons (UKN5) (AID 2284056; active means hit-call score of the fitted dose curve at least 0.9, where 1 is the maximum; inactive means score below 0.9)
# Method in brief: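 iPSC-derived immature peripheral neurons (SBAD2) seeded on Matrigel with CHIR99021, SU5402 and DAPT, dosed 1 h later for 24 h. Viability from Hoechst H-33342 and calcein-AM live staining, high-content imaging; bidirectional fit versus DMSO.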
# [3] = UKN5_HCS_SBAD2_neurite_outgrowth: University of Konstanz (UKN) Leist Lab Neurite Outgrowth Assay in human iPSC-derived immature Dorsal Root Ganglia Neurons (UKN5) (AID 2284070; active means hit-call score of the fitted dose curve at least 0.9, where 1 is the maximum; inactive means score below 0.9); conditions: actives raise or lower the signal
# Method in brief: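 Neurite area from calcein-AM high-content images after 24 h exposure (staining included), with H-33342 for viability, fitted both directions against DMSO. Cells: thawed immature SBAD2 peripheral neurons, 100.000 cells/cm2, with CHIR99021, SU5402, DAPT; dosing 1 h after seeding.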
# [4] = UKN2_HCS_IMR90_neural_migration: University of Konstanz (UKN) Leist Lab Neural Crest Cell Migration Assay in human induced IMR90 Pluripotent Stem Cells (UKN2) (AID 2284204; active means hit-call score of the fitted dose curve at least 0.9, where 1 is the maximum; inactive means score below 0.9); conditions: actives raise or lower the signal
# Method in brief: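 Using a 96-well stopper format with PLO/laminin/fibronectin coating, neural crest cells from iPSC migrate in cytokine-supplemented N2-S medium; after 24 h, chemicals are applied for a further 24 h, then cells are imaged after dye staining.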
# [5] = UKN4_HCS_LUHMES_neurite_outgrowth: University of Konstanz (UKN) Leist Lab Neurite Outgrowth Assay in human LUHMES cells (UKN4) (AID 2284206; active means hit-call score of the fitted dose curve at least 0.9, where 1 is the maximum; inactive means score below 0.9); conditions: actives raise or lower the signal
# Method in brief: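 After 24 h compound treatment beginning shortly after replating of 2-day-differentiated LUHMES cells, calcein-AM and H-33342 live staining allowed high-content imaging of neurite area and viability. Fitted bidirectionally against DMSO.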
# [6] = target: PGR (gene 5241) (UniProt P06401); experiment: TOX21_PR_BLA_Followup_Antagonist_ratio: Tox21 HEK293 Progesterone Receptor (PR) Antagonism Beta-lactamase Follow-Up Assay, Ratio (AID 2283934);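 further: PR-UAS-bla HEK293T cells stimulated with 1 nM R5020 agonist for 16 hr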
# Method in brief: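 Readout is the blue/green (ch2/ch1) substrate cleavage ratio after 2 hours at room temperature, following 16 hr co-treatment of PR-bla HEK293T cells with compound and 1nM promegestone. Multiplexed CellTiter-Glo viability flags cytotoxicity; DMSO baseline.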
# [7] = TOX21_PR_BLA_Followup_Agonist_viability: Viability Assessment in the Tox21 HEK293 Progesterone Receptor (PR) Agonism Beta-lactamase Follow-Up Assay (AID 2283935);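 further: signal loss means lower viability so actives are cytotoxic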
# Method in brief: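 Run multiplexed with the beta-lactamase FRET read, this endpoint measures ATP by CellTiter-Glo luminescence (30 min, room temperature). PR-UAS-bla HEK293T cells received compound 6 hr after plating and were then incubated 16 hr at 37C in 2% stripped serum.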
# [8] = TOX21_PR_BLA_Followup_Antagonist_viability: Viability Assessment in the Tox21 HEK293 Progesterone Receptor (PR) Antagonism Beta-lactamase Follow-Up Assay (AID 2283936);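 further: cells exposed to compound with R5020 agonist for 16 h; hits lower the luminescence signal meaning cytotoxicity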
# Method in brief: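 PR-UAS-bla HEK293T cells in medium with 2% charcoal-stripped FBS were treated with compounds plus R5020 for 16 hr at 37C. After the beta-lactamase read, CellTiter-Glo was added to the same wells and luminescence read after 30 min at room temperature.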
# [9] = target: PGR (gene 5241) (UniProt P06401); experiment: TOX21_PR_LUC_Followup_Antagonist: Tox21 HEK293 Progesterone Receptor (PR) Antagonism Luciferase Follow-Up Assay (AID 2283938);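 further: curve fitted upward as signal gain over DMSO baseline despite antagonist label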
# Method in brief: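 HEK293-PR-A-luc cells, 3,000/well, preincubated 5 h at 37C before compound addition in DMSO; 16 h compound exposure at 37C. ONE-Glo luciferase luminescence read after 30 min at room temperature, fitted relative to DMSO baseline.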
# [10] = TOX21_TRB_BLA_Antagonist_Followup_viability: Viability Assessment in the Tox21 Thyroid Hormone Receptor beta Antagonism Beta-lactamase (BLA) Follow-Up Assay (AID 2283961)
# Method in brief: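 HEK293T cells with GAL4-human TRβ LBD and UAS-bla reporter, 3,000 cells/well in 2% charcoal-stripped FBS medium; 11-point concentrations in triplicate, 18 h at 37C. Viability from ATP by CellTiter-Glo luminescence, 30 min RT, same plates.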
# [11] = target: Retinoic acid receptor RXR-alpha (Homo sapiens) (UniProt P19793); experiment: TOX21_TR_RXR_BLA_Antagonist_Followup_ratio: Tox21 Thyroid Hormone Receptor beta Retinoid X Receptor alpha (RXRa) Antagonism Beta-lactamase (BLA) Follow-Up Assay, Ratio (AID 2283972)
# Method in brief: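 RXRa-UAS-bla HEK293T cells, 2,500/well in phenol red-free DMEM with 2% charcoal-stripped FBS, 5 h attachment, then compounds (11 concentrations, triplicate) for 16 h at 37C; FRET-B/GCCF4-AM substrate 2 h RT; 460:530 nm ratio, loss of signal vs DMSO.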
# [12] = TOX21_TR_RXR_BLA_Antagonist_Followup_viability: Viability Assessment in the Tox21 Thyroid Hormone Receptor beta Retinoid X Receptor alpha (RXRa) Antagonism Beta-lactamase (BLA) Follow-Up Assay (AID 2283979)
# Method in brief: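 RXRa-UAS-bla HEK293T cells seeded 2,500/well in phenol red-free DMEM with 2% charcoal-stripped FBS, attached 5 h, then exposed to compounds at 11 concentrations in triplicate for 16 h at 37C/5% CO2. Viability read by CellTiter-Glo ATP luminescence; bidirectional fit versus DMSO.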
# Retinoic acid receptor RXR-alpha (Homo sapiens), sequence (P19793 whole entry, looked up): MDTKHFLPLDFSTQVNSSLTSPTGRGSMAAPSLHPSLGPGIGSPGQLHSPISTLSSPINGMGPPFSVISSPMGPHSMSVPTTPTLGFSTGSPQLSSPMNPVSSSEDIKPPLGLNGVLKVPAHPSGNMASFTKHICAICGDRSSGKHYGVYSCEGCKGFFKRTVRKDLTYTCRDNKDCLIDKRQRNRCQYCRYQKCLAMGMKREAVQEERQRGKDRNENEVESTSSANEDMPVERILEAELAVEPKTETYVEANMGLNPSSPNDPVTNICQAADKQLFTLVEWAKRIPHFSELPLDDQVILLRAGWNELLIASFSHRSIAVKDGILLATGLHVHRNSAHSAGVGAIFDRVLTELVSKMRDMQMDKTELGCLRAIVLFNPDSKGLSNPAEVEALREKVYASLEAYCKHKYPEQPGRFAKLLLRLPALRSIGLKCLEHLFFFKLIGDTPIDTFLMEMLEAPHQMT
# PGR (gene 5241), sequence (P06401 whole entry, looked up): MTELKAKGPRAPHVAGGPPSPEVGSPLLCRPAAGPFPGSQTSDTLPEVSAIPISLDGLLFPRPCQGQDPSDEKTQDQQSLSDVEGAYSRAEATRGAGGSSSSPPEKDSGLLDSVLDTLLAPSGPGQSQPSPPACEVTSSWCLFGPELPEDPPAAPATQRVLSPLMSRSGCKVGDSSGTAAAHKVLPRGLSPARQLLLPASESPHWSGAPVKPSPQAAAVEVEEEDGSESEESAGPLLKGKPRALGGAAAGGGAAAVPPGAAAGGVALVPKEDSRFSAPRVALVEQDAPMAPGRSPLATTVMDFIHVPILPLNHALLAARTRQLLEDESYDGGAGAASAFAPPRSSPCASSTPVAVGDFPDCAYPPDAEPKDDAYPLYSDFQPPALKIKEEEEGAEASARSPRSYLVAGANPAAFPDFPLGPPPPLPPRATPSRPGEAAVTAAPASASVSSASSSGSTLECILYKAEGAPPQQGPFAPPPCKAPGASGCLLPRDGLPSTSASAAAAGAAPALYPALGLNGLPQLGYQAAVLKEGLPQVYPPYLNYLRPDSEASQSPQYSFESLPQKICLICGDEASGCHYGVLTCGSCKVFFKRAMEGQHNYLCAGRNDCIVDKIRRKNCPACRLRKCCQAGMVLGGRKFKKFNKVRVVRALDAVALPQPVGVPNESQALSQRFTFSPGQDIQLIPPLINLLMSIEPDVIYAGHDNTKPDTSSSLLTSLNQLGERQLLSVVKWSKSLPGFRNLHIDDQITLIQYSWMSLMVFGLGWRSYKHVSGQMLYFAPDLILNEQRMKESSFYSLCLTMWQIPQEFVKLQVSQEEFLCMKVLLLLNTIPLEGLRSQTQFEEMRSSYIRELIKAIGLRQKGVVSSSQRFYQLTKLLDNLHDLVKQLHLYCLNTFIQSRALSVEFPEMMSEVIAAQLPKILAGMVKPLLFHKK
compound,measurement,setting,value
Cc1c(C(N)=O)cc([N+](=O)[O-])cc1[N+](=O)[O-],outcome,[1],inactive
CNCCC(Oc1ccc(C(F)(F)F)cc1)c1ccccc1 (stereo unspecified),AC50,[2],18.8 µM (active)
same,AC50,[3],12.7 µM (active)
same,AC50,[4],15 µM (active)
same,AC50,[5],7.3 µM (active)
CC(O)(c1ccc(Cl)cc1)c1ccc(Cl)cc1,AC50,[6],46.1 µM (active)
same,outcome,[7],inactive
same,outcome,[8],inactive
same,AC50,[9],61.6 µM (active)
Cc1oc(C)c(C(=O)Nc2ccccc2)c1C,outcome,[10],inactive
same,outcome,[11],inactive
same,outcome,[12],inactive
Oc1ccc2c(c1)Cc1ccccc1-2,AC50,[6],29.4 µM (active)
same,outcome,[7],inactive
same,outcome,[8],inactive
same,AC50,[9],38.1 µM (active)
CC(COc1ccccc1)N(CCCl)Cc1ccccc1 (stereo unspecified),AC50,[6],31.6 µM (active)
same,outcome,[7],inactive
same,outcome,[8],inactive
same,outcome,[9],inactive
O=C(CCCCCCC(=O)Nc1ccccc1)NO,outcome,[10],inactive
same,outcome,[11],inactive
same,outcome,[12],inactive
CO[C@H]1C[C@@H]2CC[C@@H](C)[C@@](O)(O2)C(=O)C(=O)N2CCCC[C@H]2C(=O)O[C@H]([C@H](C)C[C@@H]2CC[C@@H](O)[C@H](OC)C2)CC(=O)[C@H](C)/C=C(\C)[C@@H](O)[C@@H](OC)C(=O)[C@H](C)C[C@H](C)\C=C/C=C/C=C/1C,outcome,[10],inactive
same,outcome,[11],inactive
same,outcome,[12],inactive
